SMILES strings stand for the structures. Values joined by “and” are separate entries in the source; they are usually repeats but may differ in a detail not shown here. Identical values can stand only once. Inconclusive results are not listed. Some compounds were tested as several samples or in several runs, with calls that do not always agree. Active and inactive are the calls of the source. How the source made its calls: active means hit-call score of the fitted dose curve at least 0.9, where 1 is the maximum; inconclusive means response in the unintended direction; inactive means score below 0.9.

Usually AC50 stands for the concentration at which the activity in the assay is half-maximal.

The target in this test is human Thyroid Receptor alpha (THRa1), THRA (gene 7067) (UniProt P10827). The test is described as follows: ATG_THRa1_TRANS: Attagene TRANS-FACTORIAL HepG2 Assay for human Thyroid Receptor alpha (THRa1) (AID 2283014). The method, then: ATG_TRANS is a cell-based, multiplexed-readout assay that uses HepG2, a human liver cell line, with measurements taken at 24 hours after chemical dosing in a 24-well plate.ATG_THRa1_TRANS is one of 30 assay component(s) measured or calculated from the ATG_TRANS assay. It is designed to make measurements of mRNA induction, a form of inducible reporter, as detected with fluorescence intensity signals by Reverse transcription polymerase chain reaction (RT-PCR) and Capillary electrophoresis technology.Data from the assay component ATG_THRa1_TRANS was analyzed into 1 assay endpoint. This assay endpoint, ATG_THRa1_TRANS, was analyzed in the positive analysis fitting direction relative to DMSO as the negative control and baseline of activity. Using a type of inducible reporter, measures of mRNA for gain-of-signal activity can be used to understand the reporter gene at the transcription factor-level as they relate to the gene THRA. Furthermore, this assay endpoint can be referred to as a primary readout, because this assay has produced multiple assay endpoints where this one serves a reporter gene function. To generalize the intended target to other relatable targets, this assay endpoint is annotated to the nuclear receptor intended target family, where the subfamily is non-steroidal.
human Thyroid Receptor alpha (THRa1), THRA (gene 7067), sequence (P10827 whole entry, looked up): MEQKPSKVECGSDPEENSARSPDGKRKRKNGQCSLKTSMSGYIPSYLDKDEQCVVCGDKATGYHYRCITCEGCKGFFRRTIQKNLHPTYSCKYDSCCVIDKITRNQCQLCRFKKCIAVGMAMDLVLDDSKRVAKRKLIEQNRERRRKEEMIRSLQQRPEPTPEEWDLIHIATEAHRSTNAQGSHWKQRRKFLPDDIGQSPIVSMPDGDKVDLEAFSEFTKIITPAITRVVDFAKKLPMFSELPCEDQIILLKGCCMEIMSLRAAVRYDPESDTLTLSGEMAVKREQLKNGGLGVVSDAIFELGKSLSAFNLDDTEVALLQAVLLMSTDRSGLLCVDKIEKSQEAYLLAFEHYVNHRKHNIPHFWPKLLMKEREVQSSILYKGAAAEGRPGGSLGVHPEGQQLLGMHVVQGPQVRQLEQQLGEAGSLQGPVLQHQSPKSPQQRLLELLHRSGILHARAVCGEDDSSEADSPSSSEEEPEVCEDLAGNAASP
Human liver HepG2 cells are transiently transfected with multiple reporter transcription units (MRTUs) in 6-well plates using FuGene 6 reagent (Roche; 3 ml FuGene/1 mg DNA). The MRTU constructs are regulated by a cis-regulating element (promoter). […] A major difference between the CIS and TRANS system is that in CIS activities of endogenous TFs are measured, whereas the TRANS assay evaluates changes in activities of exogenous, chimeric NR-Gal4 proteins. […] At the end of 24 hour incubation, total RNA was isolated using TriZol reagent (Invitrogen). The isolated RNA is then reverse-transcribed using oligo(dT) primer and Mo-MLV reverse transcriptase (Invitrogen) with DNAse I (Ambion) treatment for 30 min. The one-tenth of the produced cDNA was amplified by PCR using Taq DNA polymerase (Invitrogen) and two reporter sequence-specific primers. The PCR products were fluorescently labeled by primer extension with 6-arboxyfluorescein (6-FAM) 5'-labeled reporter sequence-specific primer (2 min at 95 C, 20 s at 68 C and 10 min at 72 C) and these products were digested with 5U of HpaI (New England Biolabs) for 2h at 37 C. The fragments were purified using Qiaquick PCR columns (Qiagen), analyzed on an ABI 3130xL genetic analyzer (Applied Biosystems) with peak positions identified by using a set of X-rhodamine (ROX)-labeled MapMarker1000 molecular weight standards (BioVentures). The raw capillary electrophoresis data was processed using Attagraph software (Attagene).
On to `O=S(=O)(O)c1cc(S(=O)(=O)O)c2c(N=Nc3ccccc3)c(O)ccc2c1`, for which the molecule was classed as inactive.

Turning to `O=c1cc[nH]cc1`, the outcome was inactive.

Regarding `CC(=O)CCC(=O)O`, the molecule was called inactive.

Regarding `CCCCCCCOC(C)=O`, the outcome was inactive.

As to `CCCCCCCCSCc1cc(C)c(O)c(CSCCCCCCCC)c1`, the outcome was inactive.

On to `Brc1cc(Br)cc(Br)c1`, for which the molecule was classed as inactive.

As to `CC(=O)Nc1cc(S(=O)(=O)O)cc2cc(S(=O)(=O)O)c(N=Nc3ccccc3)c(O)c12`, the molecule was classed as inactive.

As for `CCCCCc1cccc(=O)o1`, the molecule was called inactive.

Consider `O=C(O)c1cc2ccccc2cc1O`, for which the result was inactive.

As for `C=C(C)C(=O)OCCC[Si](OC)(OC)OC`, the call was inactive.

In the case of `C=CC(O)CCCCC` (stereo not given), the molecule was called inactive.

For `CN(C)C(=O)Nc1ccccc1`, the call was inactive.

As to `CCCCCCCCCCCCN1CCOCC1`, the outcome was inactive.

Consider `O=[N+]([O-])c1cc(N(CCO)CCO)ccc1NCCO`, for which the result was inactive.

As to `NC(=O)c1cccnc1`, the result was inactive.

Regarding `C=CC(=O)OCC(CO)(COC(=O)C=C)COC(=O)C=C`, the call was inactive.

Take `C1COCO1`: the molecule was called inactive.

For the molecule `c1ccc2c(c1)-c1ccc3ccc4cccc5cc-2c1c3c45`, the molecule was classed as inactive.

On to `c1coc(CNc2ncnc3nc[nH]c23)c1`, for which the outcome was inactive.

With `CC(C)(C)C1CCC(O)CC1` (stereo not given), the molecule was called inactive.

Take `N#CCCCC(C#N)CCC#N` (stereo not given): the molecule was classed as inactive.

In the case of `C=C1CC/C=C(\C)CC[C@@H]2[C@@H]1CC2(C)C`, the outcome was inactive.

On to `OCCCO`, for which the call was inactive.

Turning to `C1CCCNCC1`, the result was inactive.

Turning to `CCOc1ccc(NC(C)=O)cc1`, the molecule was called inactive.

For the molecule `CCCCN(CCO)CCO`, the molecule was called inactive.

On to `CN(C)CCC=C1c2ccccc2CCc2ccccc21`, for which the molecule was classed as inactive.

In the case of `CCC(C)COC(=O)CC(C)C` (stereo not given), the molecule was classed as inactive.

With `c1ccc(Cc2ccccc2)cc1`, the call was inactive.

Regarding `N=C1N=C(N)c2ccccc21`, the call was inactive.

Consider `CC(=O)CCc1ccc(O)cc1`, for which the call was inactive.

As for `CCC=C(C)C=O`, the call was inactive.

Consider `CCO[Si](CCC#N)(OCC)OCC`, for which the outcome was inactive.

In the case of `CC(C)CCOC(=O)CC(C)C`, the molecule was called inactive.

As to `CC(=O)c1ccc(O)cc1`, the outcome was inactive.

Regarding `CC/C=C\CCCCO`, the molecule was called inactive.

Turning to `O=C(c1ccc(OCCN2CCCCC2)cc1)c1c(-c2ccc(O)cc2)sc2cc(O)ccc12`, the result was inactive; the AC50 is 8.22 µM (active) and 15 µM (active) and 11.1 µM (active).

With `Nc1ccc(O)c(N)c1`, the molecule was called inactive.

For `CC1=CC(C)C(C=O)C(C)C1` (stereo not given) (tested in a mixture with another compound), the result was inactive.

(Values after PubChem BioAssay (EPA / NIEHS).)
